Source: PubChem BioAssay (several laboratories)
E coli growth-1: reduces bacterial viability in AddAB counter-screen; E. coli V3065 growth, OD600 absorbance, 18 h; inhibition, % at 11.9 µM; hit rate 0.27% among 330,000;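 active = inhibition above the campaign's mean inhibition across all tested compounds plus 3 SD, cut at about 9.9% in these data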;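 note: uninfected addAB+ strain grown without phage in ampicillin broth; 0% = DMSO wells and 100% = ciprofloxacin 0.95 µg/ml wells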
E coli growth-2: E. coli growth inhibition; Escherichia coli growth, OD600, 23 h; active compounds read low; hit rate 0.21% among 330,000; OD600 absorbance (concentration not given with the values);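 active = OD600 absorbance below the run mean of sample wells minus 3.6 SD, in any replicate, cut at about 0.56 in these data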
Tat transport: blocks Tat-dependent protein export in E. coli; hit rate 0.036% among 340,000; inhibition, % at 10 µM; AID 488895; E. coli MC4100 TorA-mCherry Tat export, fluorescence;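 active = mean replicate inhibition at least 50% and at least half of replicates individually reaching 50%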;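 note: exported cargo escapes ClpAP degradation while cytoplasmic cargo is degraded and loses fluorescence; 0% = median of neutral control wells and 100% = median of NaSCN control wells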
phage Ecoli inh: E. coli growth loss with phage present; AID 651602; hit rate 0.26% among 360,000; inhibition, % at 11.9 µM; growth absorbance; in the data active = inhibition above about 11%
AddAB inh: less growth of phage-infected E. coli with AddAB. inhibition, % at 11.9 µM. E. coli expressing H. pylori AddAB, absorbance growth. hit rate 0.29% among 330,000. AID 435030; in the data active = inhibition above about 12%;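 note: 0% = vehicle wells of infected cells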
AddAB confirm: growth loss of T4-infected E. coli expressing H. pylori AddAB, confirmed | shares compounds with AddAB inh | hit rate 64% among 880 | E. coli V3065 expressing H. pylori AddAB, T4 phage, OD; T4 phage with gene 2 nonsense mutations | inhibition, % at 11.9 µM;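 active = mean inhibition above a set limit taken from the earlier primary screen, cut at about 13% in these data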;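 note: higher means less bacterial growth since AddAB block lets phage replicate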
RecBCD counter: counter-screen: growth loss of RecBCD+ E. coli with mutant T4 phage; shares compounds with AddAB inh; E. coli V66 + mutant T4 phage, OD growth; inhibition, % at 11.9 µM; hit rate 73% among 880; AID 488955;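 active = mean inhibition above the mean of solvent-only control wells plus 3 SD, cut at about 4% in these data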;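 note: optical density read after an 18 h incubation at 37 °C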
Bact viability: counter-screen: bacterial growth inhibition | inhibition, % at 11.9 µM | hit rate 35% among 880 | shares compounds with AddAB inh | bacterial viability, absorbance (AddAB counterscreen) | AID 488956; in the data active = inhibition above about 25%
RecBCD conf: growth loss of phage-infected V66 E. coli, RecBCD confirmation screen. hit rate 45% among 890. shares compounds with phage Ecoli inh. E. coli V66 + T4 2- phage, growth OD. inhibition, % at 11.9 µM. AID 651982;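 active = mean inhibition over triplicates exceeding the hit threshold derived in the original primary screen, cut at about 11% in these data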
Ecoli viability: bacterial viability inhibition counter-screen for RecBCD | shares compounds with phage Ecoli inh | E. coli viability, absorbance (OD) growth | inhibition, % at 11.9 µM | hit rate 29% among 890 | AID 651983; in the data active = inhibition above about 20%;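 note: E. coli strain V66 grown with compound alone and no phage infection; 0% = bacteria with DMSO vehicle only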
AddAB counter: growth loss of phage-infected AddAB E. coli, RecBCD counter-screen; E. coli expressing H. pylori AddAB + T4 phage, OD growth; gene 2 mutant T4, recBCD-deleted host; hit rate 45% among 890; inhibition, % at 11.9 µM; AID 651984; shares compounds with phage Ecoli inh;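 active = mean inhibition above the solvent-only control wells' mean plus 3 SD, cut at about 22% in these data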;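 note: higher means less bacterial growth from phage killing when AddAB is blocked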
The depositor's hits bear a star; . = no result given. The list is not random: actives were taken first. Their share in the collection is about 0.5%.

SMILES	E coli growth-1	E coli growth-2	Tat transport	phage Ecoli inh	AddAB inh	AddAB confirm	RecBCD counter	Bact viability	RecBCD conf	Ecoli viability	AddAB counter
CC(=NNC(=O)CNC(=O)c1ccccn1)c1ccc([N+](=O)[O-])cc1	.	0.69	.	.	.	.	.	.	.	.	.
COc1cccc(/C=N/NC(=O)C(=O)Nc2ccccc2OC(F)(F)C(F)F)c1O	15*	.	-3	17*	19*	10	12*	10	4	4	7
CCCS(=O)(=O)c1c(S(=O)(=O)CCC)c2c(C)cccn2c1C(=O)N/N=C/c1cc(O)cc(O)c1	8	.	-6	10	14*	4	6.0*	0	.	.	.
CC1=C(C)C(=NOC(=O)/C=C/c2ccccc2)C=CC1=O	.	0.77	.	.	.	.	.	.	.	.	.
C=CCNC(=O)c1cn(CC)c2cc(N3CCN(C(=O)c4ccco4)CC3)c(F)cc2c1=O	99*	0.057*	14	25*	99*	99*	19*	101*	12*	15	100*
Cc1cc(Cl)c2ccc3ccccc3c2n1	0	0.69	-2	3	0	.	.	.	.	.	.
COc1ccc(C=Nc2oc(C)c(C)c2C#N)c(OC)c1	.	0.68	.	.	.	.	.	.	.	.	.
CCc1ccc(NC(=O)NNC(=O)c2ccc3ccccc3c2O)cc1	.	0.7	-7	13*	.	.	.	.	9	10	9
O=c1[nH]c(=O)n(C2OC(CO)C(O)C2O)cc1F (stereo unspecified)	.	.	41	.	.	.	.	.	.	.	.
[O-][n+]1c2ccccc2[n+]([O-])c2cc(O)ccc21	40*	0.4*	9	11*	31*	69*	9.8*	51*	11*	11	55*
COCCN=c1scc(-c2cccs2)n1N=C(C)c1ccco1	.	0.68	.	.	.	.	.	.	.	.	.
COc1nsnc1NS(=O)(=O)c1ccc(NC(=S)NC(=O)c2cccnc2)cc1	54*	0.062*	30	47*	59*	70*	31*	42*	27*	23*	45*
CN1CCN(C(c2ccc(C(F)(F)F)cc2)c2cc(Cl)c3cccnc3c2O)CC1 (stereo unspecified)	23*	.	.	24*	18*	14*	14*	10	6	6	9
O=[N+]([O-])c1cc2cccnc2c2ncccc12	7	0.59	.	5	8	.	.	.	.	.	.
CCn1ccc(=O)c2cc3c(cc21)OCO3	2	0.68	14	0	3	.	.	.	.	.	.
COc1cc2c(cc1OC)-c1nnc(C)n1C(C)(C)C2	-3	0.7	-1	2	1	.	.	.	.	.	.
Oc1cccc(C(Nc2nccs2)c2ccc3cccnc3c2O)c1 (stereo unspecified)	16*	0.64	-9	16*	18*	19*	17*	16	9	9	16
CCCC(=O)NC(c1ccc(Cl)cc1Cl)c1ccc2cccnc2c1O (stereo unspecified)	27*	.	-1	24*	20*	20*	20*	19	16*	19	25*
CCc1cn([C@H]2C[C@H](O)[C@@H](CO)O2)c(=O)[nH]c1=O	14*	.	20	12*	19*	38*	11*	10	14*	8	23*
Cc1nnc(SCC2=C(C(=O)O)N3C(=O)C(NC(=O)Cc4ccccc4)C3SC2)s1 (stereo unspecified)	-1	0.6	8	2	2	.	.	.	.	.	.
O=C1c2ccccc2NC(c2ccc(-c3ccc(Br)cc3)o2)N1O (stereo unspecified)	24*	0.62	-26	23*	24*	19*	18*	17	14*	14	15
CN1CCN(c2ccc(-c3ccc4ccccc4n3)cc2)CC1	.	0.68	5	2	.	.	.	.	.	.	.
COc1ccccc1C=NNC(=O)c1sc(C)nc1C	.	0.7	.	.	.	.	.	.	.	.	.
CCCCC(=O)NC(c1ccc(Cl)cc1)c1ccc2cccnc2c1O (stereo unspecified)	30*	.	-5	20*	31*	29*	22*	23	12*	14	33*
O=C(NN=Cc1cccc([N+](=O)[O-])c1)c1cc2ccccc2o1	.	0.67	.	.	.	.	.	.	.	.	.
SMILES	E coli growth-1	E coli growth-2	Tat transport	phage Ecoli inh	AddAB inh	AddAB confirm	RecBCD counter	Bact viability	RecBCD conf	Ecoli viability	AddAB counter
O=Nc1ccc(O)c2ncccc12	12*	0.4*	5	2	12*	98*	3	17	.	.	.
O=c1cc(-c2ccccc2)cc(-c2ccccc2)n1O	21*	0.43*	9	19*	17*	11	15*	14	10	14	10
Cc1ccccc1NC(=O)NNC(=O)c1ccc2ccccc2c1O	6	0.73	-3	6	6	.	.	.	.	.	.
O=C(NCc1cccnc1)Nc1ccc(Cl)c(Cl)c1	2	0.59	-5	1	4	.	.	.	.	.	.
CC(=O)Nc1ccc2nc(NC(=O)c3ccco3)sc2c1	-1	0.68	0	-1	1	.	.	.	.	.	.
COc1ccc(C=NNS(C)(=O)=O)c(OC)c1	.	0.73	.	.	.	.	.	.	.	.	.
COC(=O)C(C)NC(=S)N1CCN(c2c(F)cc3c(=O)c(C(=O)O)cn(C4CC4)c3c2OC)CC1C (stereo unspecified)	102*	0.067*	17	99*	103*	102*	100*	102*	104*	104*	104*
CCN(CC)S(=O)(=O)c1cccc(NC(=O)CC2CCCC2)c1	1	0.7	25	1	2	.	.	.	.	.	.
O=C1NC(Cc2ccccc2)C(=O)N2C1C[C@]1([C@]34CC5C(=O)NC(Cc6ccccc6)C(=O)N5C3N(S(=O)(=O)c3ccccc3)c3ccccc34)c3ccccc3N(S(=O)(=O)c3ccccc3)C21 (stereo partly specified)	.	0.73	.	.	.	.	.	.	.	.	.
COC(=O)CN=C1OC(=O)N2C(=O)C3=C4C(CC5C(=O)N(c6ccccc6)C(=O)C5C4[C@@]12Cc1ccccc1)C1C(=O)N(c2ccccc2)C(=O)C1C3C (stereo partly specified)	.	0.72	.	.	.	.	.	.	.	.	.
